Pol beta inh: blocks human DNA polymerase beta activity; Pol beta primer extension/strand displacement, fluorescence kinetic; P06746; actives 1.3% (n = 340,000); AID 485314; Potency, µM (highest dose often 114 µM), actives largely listed as inhibitors
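10 nM enzyme + cpd, 15 min RT; start with substrate 50 nM final; read 0 min and after 10 min RT. Corrected, normalized data; 4-parameter Hill curve fit.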
FEN1 inh: human FEN1 inhibition; Recombinant FEN1 flap cleavage, fluorescence, 15 min; Potency, µM (series often up to 114 µM), most hits filed as inhibitors; actives 0.35% (n = 390,000); also: nearly all actives have a fitted effect of over 65% in size
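Concentration–response screening of FEN1 (10 nM): 15 min compound preincubation at room temperature, reaction started with 50 nM substrate and read at 0 and 15 min. Corrected, normalized data were fitted by a four-parameter Hill equation.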
WRN inhibitor: WRN helicase (human) inhibition; Q14191; actives 0.46% (n = 360,000); AID 651768; Potency, µM (top dose mostly 114 µM), usual class: inhibitors; WRN helicase unwinding, fluorescent forked duplex, kinetic; also: nearly all actives have a fitted effect of over 55% in size
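WRN at 20 nM final was preincubated with compound for 15 min at room temperature; reaction started with 100 nM forked duplex oligonucleotide carrying fluorophore and quencher plus 2 mM ATP (final). Unwinding followed kinetically by red fluorescence (ex 525/em 598 nm).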
Pol eta inh-1: blocks human DNA polymerase eta activity | Q9Y253 | recombinant Pol eta, fluorescent DNA replication assay | Potency, µM (doses to about 114 µM), usual class: inhibitors | actives 1.2% (n = 390,000)
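Fluorescent replication assay: 50 nM final substrate added after a 15 min room-temperature compound preincubation with 10 nM enzyme. Signal taken at 0 min and again at 10 min.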
Pol iota inh: inhibitors of human DNA polymerase iota; Pol iota fluorescent replication assay, 10 min; Potency, µM (highest dose often 115 µM), most hits filed as inhibitors; actives 1% (n = 390,000)
Target sequence (Q9UNA4 whole entry, looked up): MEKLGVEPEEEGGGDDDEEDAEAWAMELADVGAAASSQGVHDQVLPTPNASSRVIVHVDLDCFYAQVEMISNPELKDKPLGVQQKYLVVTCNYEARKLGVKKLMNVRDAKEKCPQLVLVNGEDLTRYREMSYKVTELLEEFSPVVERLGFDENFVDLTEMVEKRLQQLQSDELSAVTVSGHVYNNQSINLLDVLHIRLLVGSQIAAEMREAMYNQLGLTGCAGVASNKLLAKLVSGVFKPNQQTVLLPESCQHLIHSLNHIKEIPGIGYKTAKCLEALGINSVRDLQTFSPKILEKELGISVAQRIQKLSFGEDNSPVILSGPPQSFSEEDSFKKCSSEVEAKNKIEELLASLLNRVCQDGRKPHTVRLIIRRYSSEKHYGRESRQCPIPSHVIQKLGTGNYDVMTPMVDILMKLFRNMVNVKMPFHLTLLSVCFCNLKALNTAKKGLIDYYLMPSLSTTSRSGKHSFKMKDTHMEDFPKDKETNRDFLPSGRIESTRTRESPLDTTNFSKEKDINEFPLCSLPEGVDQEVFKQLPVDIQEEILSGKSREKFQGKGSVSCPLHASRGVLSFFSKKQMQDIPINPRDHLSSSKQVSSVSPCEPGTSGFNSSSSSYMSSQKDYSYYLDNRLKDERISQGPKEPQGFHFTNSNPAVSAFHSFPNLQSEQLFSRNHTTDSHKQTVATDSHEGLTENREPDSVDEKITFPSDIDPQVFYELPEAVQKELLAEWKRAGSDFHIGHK
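Fluorescent replication assay read twice, at 0 min and 10 min after adding 50 nM (final) substrate. Enzyme (10 nM) and compounds were first incubated 15 min at room temperature; enzyme-free buffer wells were negative controls.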
Pol kappa inh-1: DNA polymerase kappa (human) inhibition. Q9UBT6. purified Pol kappa, fluorescent DNA synthesis assay, 10 min. Potency, µM (titrated, usually from 107 µM), hits mostly inhibitors. actives 0.53% (n = 400,000). AID 588579
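Activity was followed as the change in fluorescence between reads at 0 and 10 min after starting the reaction with 50 nM substrate. Beforehand, 10 nM polymerase had been preincubated with compound for 15 min at room temperature.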
Pol kappa inh-2: Pol kappa (human) inhibition, cherry-pick confirmation | purified Pol-kappa, fluorescent strand-displacement substrate | actives 76% (n = 920) | shares compounds with Pol eta inh-1 | Potency, µM, usual class: inhibitors
Pol eta inh-2: Pol eta (human) inhibition, cherry-pick confirmation; shares compounds with Pol eta inh-1; Pol eta primer extension, TAMRA/BHQ fluorescence, 10 min; Potency, µM, most hits filed as inhibitors; actives 64% (n = 2,600)
Numbers stand for hits; 0 = inactive; ? = inconclusive; - = not tested or not shown; ! = not active in a repeat; [ ] = another dose, or the depositor's remark. Shown are actives, neighbours in structure and some others; about 2.4% of the full set was active somewhere. Calls follow the shape of the dose curve; as a rule, active = well fitted curve in the direction sought with a large enough effect; inconclusive = small, poorly fitted or top-dose-only effect, or another doubt; inactive = no such curve, though single readings can be large; an effect the other way counts as inactive or inconclusive.

SMILES | Pol beta inh | FEN1 inh | WRN inhibitor | Pol eta inh-1 | Pol iota inh | Pol kappa inh-1 | Pol eta inh-2 | others
C/C(N)=C(/C#N)C(=O)CSc1nnnn1-c1ccccc1 | 35.5µM | 0 | 0 | 15.8µM | ? | 0 | 26.9
CCOc1ccc(Nc2nc(Cc3nnc(SCC(=O)O)o3)cs2)cc1 | 79µM | 0 | 0 | 50µM | ? | ? | ?
Cc1cccc(NS(=O)(=O)c2ccc3[nH]c(=O)ccc3c2)c1C | 0 | 0 | - | 0 | 0 | 0 | -
Cc1[nH]c2ccc(C(=O)O)cc2c1C | 0 | 0 | 0 | 0 | ? | 0 | -
Cc1cc(/C=C\c2nc(O)c([N+](=O)[O-])c(=O)[nH]2)c(C)n1-c1ccccc1 | 25µM | ? | ? | 22µM | 28µM | 89µM | ?
CCn1c(=O)n(CC)c2cc(N3CCCCC3)c(NC(=O)Nc3ccccc3Cl)cc21 | 0 | 0 | - | 0 | 0 | 0 | -
COc1ccc(NC(=O)c2cc(-c3ccco3)nc3ccccc23)cc1 | - | 0 | 0 | 0 | ? | 0 | -
CCOc1ccccc1OCC(=O)NCc1ccco1 | 28µM | 0 | ? | 79µM | 20µM | ? | ?
Nc1cc(C(=O)OCC(=O)NCc2ccco2)ccc1Cl | ? | 0 | 0 | 18µM | ? | 0 | ?
Cc1ccc(C)c(S(=O)(=O)/N=C2\C=C(NS(=O)(=O)c3ccccc3)C(=O)c3ccccc32)c1 | 0 | ? | 0[11.6 µM] | ? | ? | 0 | ?
COc1cc(Br)cc2cc(C(=O)N3CCN(C(=O)c4ccco4)CC3)c(=O)oc12 | 0 | 0 | ? | 79µM | 32µM | ? | 85
CCOc1cccc(C=NNc2ccc(S(=O)(=O)Nc3ccccc3C(=O)O)cc2[N+](=O)[O-])c1O | - | 0 | 0 | 0 | 0 | 0 | -
O=C(c1cc(-c2ccco2)on1)N1CCCc2ccccc21 | 35µM | 0 | 0 | 79µM | ? | 79µM | ?
CCN(CC)S(=O)(=O)c1ccc(/C=C/C(=O)OCC(=O)NCc2ccco2)cc1 | - | 0 | ? | 16µM | 35µM | ? | ? | Pol kappa inh-2=42
O=C(Cn1cnc2sc(-c3ccccc3)cc2c1=O)NCc1ccccc1 | ? | 0 | 0 | 0 | ? | 0 | -
O=C(Cn1c(SCC(=O)N2CCc3ccccc32)nc2ccccc21)NC1CCCC1 | 0 | 0 | 0 | 0 | 0 | 0 | -
Cc1ccc(OCC(=O)N/N=C\c2ccc(-c3cccc(C(=O)O)c3)o2)c(C)c1 | 20µM | 0 | ? | 3.55µM | ? | 50.1µM | 30.1
CCC(Cn1nnc2ccccc2c1=O)NC(=O)Nc1cc(Cl)ccc1OC (stereo not drawn) | 0 | 0 | - | 0 | ? | 0 | -
Cc1cccn2c(=O)c3cc(C#N)c(=O)n(-c4nnc(SCc5ccccc5F)s4)c3nc12 | 0 | 0 | - | - | 0 | 0 | -
CCOc1cccc(=O)c2c(C)n(-c3ccc(C(=O)O)cc3)c(C)c12 | 22µM | ? | ? | 28µM | ? | ? | 27
COc1cc(/C=C2/C(C)=C(C#N)c3nc(N)c(C#N)c(C)c32)ccc1OCC(=O)O | ? | ? | ? | 18µM | ? | 89µM | 30
CCN(CC)S(=O)(=O)c1ccc(NC(=O)Cc2cccs2)cc1 | 28µM | 0 | 0[11.6 µM] | 56µM | ? | 0 | ?
O=C(O)c1cc(C(=O)O)cc(N2C(=O)CSC2=S)c1 | 0 | ? | 0[11.6 µM] | ? | 22µM | 89µM | 30 | Pol kappa inh-2=?
COc1ccc(OC)c(CCNC(=O)c2ccc3c(=O)[nH]c4c(C(=O)NC(C)C)sc(=S)n4c3c2)c1 | 0 | 0 | 0[11.6 µM] | 16µM | 0 | 0 | 43
CC(C)c1ccc(/C=c2\sc3nc(-c4ccncc4)nn3c2=O)cc1 | 0 | 0 | 0 | ? | 0 | 0 | -
CCOC(=O)C1C(=O)C=C(c2ccc(C)cc2)CC1c1ccccc1 (stereo not drawn) | 0 | 0 | 0 | 0 | 0 | 0 | -
Cc1cc(=O)oc2c(CN3CC(C)OC(C)C3)c(O)c(Cl)cc12 (stereo not drawn) | 14.1µM | 0 | ? | 20µM | 35.5µM | ? | ? | Pol kappa inh-2=?
Cc1ccccc1OCC(=O)N/N=C/c1sc(=O)n(Cc2cccc(C(=O)O)c2)c1Cl | ? | 0 | 0 | ? | ? | 0 | ?
